Laboratory results published in PubChem BioAssay (EPA / NIEHS).
Where “and” joins values, the source holds several entries; their conditions need not be identical. Equal entries are not always repeated. Calls of active or inactive are those of the source. How the source made its calls: active means hit-call score of the fitted dose curve at least 0.9, where 1 is the maximum; inactive means score below 0.9.

These compounds were tested on Urokinase-type plasminogen activator receptor (uPAR), PLAUR (gene 5329) (assay: BSK_BE3C_uPAR: BioMAP Diversity Plus: BE3C Assay for Urokinase-type plasminogen activator receptor (uPAR) Biomarker Activity (AID 2283039;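 on outcome: cells exposed to compound for one day before measurement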)). Conditions: primary human bronchial epithelial cells; actives raise or lower the signal.
Method: BSK_BE3C is a cell-based, multiplexed-readout assay that uses bronchial epithelial cell, a human lung primary cell, with measurements taken at 24 hours after chemical dosing in a 96-well plate.BSK_BE3CAR is an assay component measured in the BSK_BE3C assay. It measures uPAR antibody related to regulation of gene expression using ELISA technology.Data from the assay component BSK_BE3CAR was analyzed into 1 assay endpoint. This assay endpoint, BSK_BE3CAR, was analyzed with bidirectional fitting relative to DMSO as the negative control and baseline of activity. Using a type of binding reporter, gain or loss-of-signal activity can be used to understand changes in the signaling as they relate to the gene PLAUR. Furthermore, this assay endpoint can be referred to as a primary readout, because this assay has produced multiple assay endpoints where this one serves a signaling function. To generalize the intended target to other relatable targets, this assay endpoint is annotated to the cytokine intended target family, where the subfamily is plasmogen activator.
The levels of cell surface (or secreted, indicated by the prefix "s") biomarker endpoints were measured by ELISA. Overt cytotoxicity to cells in confluent adherent cultures (all systems other than the BT system) was assessed by measuring total protein levels using sulforhodamine B (SRB) staining in parallel cultures at the time of biomarker measurements, indicated as SRB endpoints. For proliferation assays for adherent cell types, individual cell types are cultured at sub-confluence and relative cell numbers quantified by SRB staining at time points optimized for each system (48 h: 3C and CASM3C systems; 72 h: BT and HDF3CGF systems; 96 h: SAg system). SRB was performed by staining cells with 0.1% SRB after fixation with 10% TCA and reading wells at 560 nm.Viability and proliferation of PBMC (T cells) was quantified by Alamar Blue reduction for the SAg and BT systems. For PBMC viability (referred to as PBMC Cytotoxicity within the assay endpoint names), cells were plated (75,000/well in a 96-well plate) and then chemical samples added for 1 h before addition of activators, SEB and TSST-1 (20 ng/mL final concentration each). Cells were incubated for 90 h. Then, Alamar Blue (20 uL/well) (Invitrogen, Cat DAL1100) was added for 6 h, and the plates were read with a fluorescence microplate reader at 546/580 nm (excitation/emission). For PBMC proliferation, cells were plated and activated as above but incubated for only 16 h prior to addition of Alamar Blue. Plates were read after 6 h.
In the case of `C=CC(=O)OCCC(F)(F)C(F)(F)C(F)(F)C(F)(F)C(F)(F)C(F)(F)C(F)(F)C(F)(F)F`, the outcome was “inactive”.
With `O=C(NO)c1ccccc1` the outcome was “inactive”.
With `OCC(CO)(CBr)CBr` the outcome was “inactive”.
`O=P(O)(O)CCC(F)(F)C(F)(F)C(F)(F)C(F)(F)C(F)(F)C(F)(F)F` was tested, and the outcome was “inactive”.
For `CC(=O)Nc1ccc(O)cc1`, the outcome was “inactive”.
For `O=C(O)C(F)(F)OC(F)(F)C(F)(F)OC(F)(F)C(F)(F)OC(F)(F)C(F)(F)C(F)(F)C(F)(F)F`, the AC50 was 5.83 µM (active) and 5.88 µM (active).
`Oc1cc2ccccc2cc1O` was tested, and the outcome was “inactive”.
In the case of `COc1cccc(O)c1`, the outcome was “inactive”.
In the case of `OCCN1CN(CCO)CN(CCO)C1`, the outcome was “inactive”.
`OCC(F)(F)C(F)(F)C(F)(F)C(F)(F)C(F)(F)C(F)(F)C(F)(F)C(F)(F)C(F)(F)C(F)(F)C(F)(F)F` was tested, and the outcome was “inactive”.
In the case of `Cc1cccc2c1ccc1ccccc12`, the outcome was “inactive”.
`O=P(O)(O)CCC(F)(F)C(F)(F)C(F)(F)C(F)(F)C(F)(F)C(F)(F)C(F)(F)C(F)(F)F` was tested, and the outcome was “inactive”.
For `O=C(CCCN1CCC(O)(c2ccc(Cl)cc2)CC1)c1ccc(F)cc1`, the outcome was “inactive”.
With `CCCCCCCCCCCCCCCCCC[N+](C)(C)Cc1ccccc1` the outcome was “inactive”.
`CCCCC(CC)C(=O)OCCOCCOCCOCCOC(=O)C(CC)CCCC` (stereo not given) was tested, and the outcome was “inactive”.
In the case of `CC(C)(C)c1ccc(O)c(O)c1`, the outcome was “inactive”.
For `O=C(O)CCC(F)(F)C(F)(F)C(F)(F)C(F)(F)C(F)(F)C(F)(F)F`, the outcome was “inactive”.
`C[C@]12CC[C@@H]3c4ccc(O)cc4CC[C@H]3[C@@H]1C[C@@H](O)[C@@H]2O` was tested, and the outcome was “inactive”.
In the case of `CN(Cc1cnc2nc(N)nc(N)c2n1)c1ccc(C(=O)N[C@@H](CCC(=O)O)C(=O)O)cc1`, the outcome was “inactive”.
`CC[N+](CC)(CC)Cc1ccccc1` was tested, and the outcome was “inactive”.
In the case of `CN(C)c1ccc(C(=C2C=CC(=[N+](C)C)C=C2)c2ccccc2)cc1`, the AC50 was 0.186 µM (active).
`CCCCCc1ccc(O)cc1` was tested, and the AC50 was 30.5 µM (active).
In the case of `NC(=NCCCCCCN=C(N)/N=C(\N)Nc1ccc(Cl)cc1)/N=C(\N)Nc1ccc(Cl)cc1`, the AC50 was 3.1 µM (active).
`CS(=O)(=O)c1ccc([C@@H](CC2CCCC2)C(=O)Nc2cnccn2)cc1Cl` was tested, and the outcome was “inactive”.
For `O=C(c1ccccc1)c1ccccc1`, the outcome was “inactive”.
With `CCCCC=O` the outcome was “inactive”.
With `Cc1ccc(N=Nc2c(O)ccc3ccccc23)c(C)c1` the AC50 was 4.02 µM (active).
With `C=COC(=O)C(C)(C)CCCCCC` the outcome was “inactive”.
For `CCCCCCCCCCCCCCC`, the outcome was “inactive”.
`O=C(O)CCC(F)(F)C(F)(F)C(F)(F)C(F)(F)C(F)(F)F` was tested, and the outcome was “inactive”.
`C=CC(C)(CCC=C(C)C)OC(C)=O` (stereo not given) was tested, and the AC50 was 27.1 µM (active).
`CCCCCCCCCCCCOS(=O)(=O)O` was tested, and the AC50 was 32.8 µM (active).
For `O=C1NS(=O)(=O)c2ccccc21`, the outcome was “inactive”.
`N=C(N)c1ccc(OCCCCCOc2ccc(C(=N)N)cc2)cc1` was tested, and the outcome was “inactive”.
In the case of `O=C1OC2(c3ccccc31)c1cc(I)c(O)c(I)c1Oc1c2cc(I)c(O)c1I`, the AC50 was 6.1 µM (active).
With `COc1cc(OC)nc(NC(=O)NS(=O)(=O)Nc2ccccc2C(=O)N(C)C)n1` the outcome was “inactive”.
For `O=C1c2ccc(O)c(O)c2C(=O)c2c(O)ccc(O)c21`, the outcome was “inactive”.
For `Cc1ccc(C(=O)c2ccccc2)cc1`, the outcome was “inactive”.
In the case of `O=C(CC(=O)C(F)(F)C(F)(F)C(F)(F)F)c1cccs1`, the AC50 was 45.6 µM (active).
`CN(CCO)S(=O)(=O)C(F)(F)C(F)(F)C(F)(F)C(F)(F)C(F)(F)C(F)(F)C(F)(F)C(F)(F)F` was tested, and the outcome was “inactive”.
